Rows were chosen to be rich in hits. Some 19% of all compounds tested hit in one or more screens of this group.
TDP1 cell CPT: growth inhibition of DT40 Tdp1-/-;hTDP1 cells with camptothecin (screen for TDP1 inhibitors). chicken DT40 Tdp1-/-;hTDP1 cells + 20 nM CPT, ATP luminescence, 48 h. Potency, µM (highest dose often 46.2 µM), for the others: at the top dose activity change, negative = growth inhibition, hits mostly inhibitors. actives 12% (n = 420,000). AID 686979; also: nearly all actives have a fitted effect of over 55% in size
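Chicken DT40 Tdp1-/- cells complemented with human TDP1, 400 cells/well, exposed to compounds plus 20 nM camptothecin for at least 48 h at 37 C; viability read as ATP content by CellTiter-Glo luminescence.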
KB-V1 cytotox: kills drug-selected multidrug resistant KB-V1 cells; KB-V1 MDR cells viability, CellTiter-Glo, 72 h; Potency, µM (doses to about 46.1 µM), hits mostly cytotoxic; actives 3.4% (n = 400,000); also: nearly all actives have a fitted effect of over 60% in size
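qHTS viability screen in drug-selected KB-V1 MDR cells: 72 h compound treatment at 37 degrees C, ATP luminescence end point.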
DT40 TDP1 no CPT: qHTS for Inhibitors of human tyrosyl-DNA phosphodiesterase 1 (TDP1): qHTS in cells in absence of CPT. AID 686978, 2013. Potency, µM (highest dose often 46.2 µM), for inactives: at the top dose activity change, negative = growth inhibition, hits mostly inhibitors. actives 15% (n = 420,000). DT40 Tdp1-/- hTDP1 cells, no CPT, ATP luminescence, 48 h; also: nearly all actives have a fitted effect of over 55% in size
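Growth kinetics read by CellTiter-Glo luminescence after ≥48 hr at 37 °C. Cells: DT40 Tdp1-/- stably carrying human TDP1, 400 per well, compound exposure in the absence of CPT (DMSO vehicle).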
KB-3-1 tox: KB-3-1 parental cell cytotoxicity; actives 1.4% (n = 400,000); AID 1347075; Potency, µM (titrated, usually from 46.1 µM), most hits filed as cytotoxic; KB-3-1 viability, CellTiter-Glo ATP luminescence, 72 h; also: nearly all actives have a fitted effect of over 60% in size
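Viability of parental KB-3-1 cells, measured by CellTiter-Glo luminescence, followed a 72 h incubation at 37 °C with pinned compounds in phenol-red-free DMEM containing 10% FBS.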
HT1080 IDH1KD tx: HT-1080 IDH1 knockdown cell toxicity (counter line); HT-1080 IDH1 knockdown viability, ATP luminescence, 48 h; actives 2% (n = 360,000); Potency, µM (highest dose often 46.1 µM), inactives show top-dose activity, negative = toxicity, hits mostly cytotoxic;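 also: 0% = DMSO wells and -100% = cell-free medium wells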
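% activity derives from luminescence (CellTiter-Glo), normalised to DMSO and no-cell wells. HT-1080-IDH1KD cells, 750/well, had 48 h compound exposure at 37 °C.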
HT1080-NT tox: kills 2HG-producing HT-1080-NT fibrosarcoma cells; HT-1080-NT fibrosarcoma viability, CellTiter-Glo ATP luminescence, 48 h; Potency, µM (titrated, usually from 46.1 µM), for the others: top-dose activity, negative = less viability, usual class: cytotoxic; actives 1.6% (n = 360,000);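 also: NT is the 2HG producing partner of a matched IDH1 knockdown line; 0% = DMSO-treated cells and -100% = media-only wells without cells; nearly all actives have a fitted effect of over 55% in size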
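Luminescent CellTiter-Glo readout after 48 hours of compound exposure at 37 degrees C defined viability of HT-1080-NT cells. Activity was normalized to DMSO wells and cell-free media wells; concentration-response curves were fitted and assigned curve classes.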
Active calls of the source: *; i = inactive; ? = inconclusive; · = no result shown; [ ] = another dose, or the depositor's remark. Calls follow the shape of the dose curve; as a rule, active = well fitted curve in the direction sought with a large enough effect; inconclusive = small, poorly fitted or top-dose-only effect, or another doubt; inactive = no such curve, though single readings can be large; an effect the other way counts as inactive or inconclusive. Unless noted, % is scaled to controls: 0 for no effect and ±100 for the full control effect; potency is read from the fitted curve at half-maximal effect.

SMILES	TDP1 cell CPT	KB-V1 cytotox	DT40 TDP1 no CPT	KB-3-1 tox	HT1080 IDH1KD tx	HT1080-NT tox
COc1ccc(CCNc2oc(-c3ccc(OC)c(OC)c3)nc2C#N)cc1	11µM*	?	?	i	15%	-3%
COc1ccc(Nc2nc(NCC3CCCO3)c3ccccc3n2)c(OC)c1 (configuration not stated)	16µM*	i	15µM*	i	?	?
Cc1ccc(Cl)cc1N1CCN(C(=O)Cn2cnc3onc(-c4ccc(F)cc4)c3c2=O)CC1	18µM*	i	18µM*	i	·	·
COc1cccc(OC)c1NC(=O)Cn1nc(C)c2ccccc2c1=O	?	i	?	i	2%	4%
C/C=C1\C2C=C(C)C[C@@]1(N)c1ccc(=O)[nH]c1C2	19%	·	-1%	·	·	·
COc1cc(O)sc1C=Nc1ccc(Cl)cc1Cl	-5%	21µM*	-5%	i	1%	17%
Cc1ccc(C(=O)N/C(=C\c2cccs2)C(=O)NCCCN2CCOCC2)cc1	21%	i	-11%	i	-1%	-11%
COc1cc(C(CC(=O)Nc2cccc(C)n2)N2Cc3ccccc3C2=O)cc(OC)c1OC (configuration not stated)	-18%	i	-9%	i	3%	3%
COc1ccccc1Nc1nc(NCCCCO)nc(N2CCCC2)n1	·	i	·	i	·	·
CCN(CC)S(=O)(=O)c1cc(NC(=O)c2ccc3c(c2)NC(=O)C(C)S3)ccc1C (configuration not stated)	21µM*	?	21µM*	i	-21%	-10%
O=C1c2ccccc2C(=O)N1Cc1cnc(N2CCN(c3ccccc3)CC2)s1	8.2µM*	?	12µM*	?	-1%	-20%
Cc1ccc(Cl)cc1-n1ncc2c(N3CCCCCC3)ncnc21	5.8µM*	i	8.2µM*	i	·	·
CCN(CC)CCNC(=O)C1CCCN(c2nnc(C)c3c(C)n(-c4ccc(Cl)cc4)nc23)C1 (configuration not stated)	?	?	?	i	·	·
O=C(Cn1ccnc1)c1ccc(Cl)cc1	8%	i	18%	i	-2%	-3%
Nc1cc(Cl)nc(N/N=C/c2c(O)ccc3ccccc23)n1	?	i	16µM*	i	?	?
COC(=O)c1ccc2nc(-c3ccc(C)cc3)c(CC3CCCCC3)n2c1	21µM*	i	16µM*	i	-4%	-17%
Cc1nc2nncn2c(Nc2ccc(F)cc2)c1C	16µM*	i	9.2µM*	i	·	·
N#Cc1cccc(NC(=O)CCNS(=O)(=O)c2ccc3c(c2)CCN3C(=O)C2CC2)c1	?	?	?	i	·	·
CN(c1ccccc1)S(=O)(=O)c1cccc(NC(=O)Cn2cnc3c2c(=O)n(C)c(=O)n3C)c1	23µM*	?	16µM*	?	-2%	-12%
Cc1ccc(CCNS(=O)(=O)c2ccc3c(c2)NC(=O)C(C)C(=O)N3)cc1 (configuration not stated)	-22%	?	23µM*	i	-8%	7%
CSc1nc(C(C)C)ccc1CNC(=O)CC(C)c1ccccc1 (configuration not stated)	-25%	?	23µM*	i	-12%	-4%
Cc1[nH]nc2c1C(CCc1ccccc1)C(C#N)=C(N)O2 (configuration not stated)	-11%	i	-7%	i	12%	19%
c1csc(-c2ccc3nncn3c2)c1	?	i	-5%	i	8%	?
O=C1N[C@H]2CC=C[C@H]2N(Cc2cccs2)c2ccccc21	?	i	-10%	i	-3%	0%
CO[C@H]1[C@H](NC(=O)c2ccsc2)c2ccccc2C12CCN(Cc1cccc3ncccc13)CC2	-11%[9.04 µM]	·	?	·	·	·
SMILES	TDP1 cell CPT	KB-V1 cytotox	DT40 TDP1 no CPT	KB-3-1 tox	HT1080 IDH1KD tx	HT1080-NT tox
COc1ccc(C(=O)Oc2ccc(C3NC(=O)c4c(sc5c4CCN(C)C5)N3)cc2OC)cc1 (configuration not stated)	?	i	16µM*	i	·	·
C=C(C)c1cccc(C(C)(C)NC(=O)Nc2nnc(C(C)C)s2)c1	?	?	?	i	1%	16%
CCOc1ccc2nc(SCC(=O)Nc3ccc(S(=O)(=O)N4CCCC4)cc3)c(C)cc2c1	-22%	i	0%	i	-12%	-20%
C=CCn1cc(C(=O)NCc2ccco2)c(=O)c2cc(S(=O)(=O)N3CCCCCC3)ccc21	21µM*	?	?	?	?	?
CCOC(=O)N1CCN(S(=O)(=O)c2ccc(C(=O)N(CCN(C)C)c3nc4ccc(CC)cc4s3)cc2)CC1	-12%	i	-5%	i	-7%	-6%
CC(=O)O/N=C/c1c(C)c(C=O)n2ccccc12	?	i	-2%	?	-1%	13%
CC12CCC(C(=O)N/N=C/c3ccc(O)cc3O)(OC1=O)C2(C)C (configuration not stated)	10µM*	?	10µM*	?	?	-27%
COc1cccc(-c2cc(C(=O)NCC3CCCO3)c3cc(C)cc(C)c3n2)c1 (configuration not stated)	23µM*	·	26µM*	·	2%	1%
COc1ccc(C2C(Oc3ccccc3)C(=O)N2c2ccc(C)c(C)c2)cc1OC (configuration not stated)	?	i	?	i	-3%	-4%
CCOc1ccc(-n2c(Cc3ccccc3)nnc2SCc2nc(-c3cccs3)no2)cc1	?	?	?	i	·	·
CCC(=O)c1cc(F)c(N2CCN(C(=O)c3ccco3)CC2)cc1C	?	i	29µM*	i	1%	12%
CC(=O)C[C@@H](O)CC(=O)[C@@H]1OC(=O)CCCCCCCc2ccccc21	-42%	i	-11%	i	0%	18%

Screening data deposited in PubChem BioAssay by National Center for Advancing Translational Sciences (NCATS).
